This is part of a sample that, as a whole, favours compounds with a hit. Of some 83,000 tested, about 20% had one in any assay.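 96-well plates, one dose, 48 hours. Percent growth reported; active if below 10.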 Unmarked numbers belong to inactive results. Activity calls are given as the source filed them.

The test system of this assay is HCT-15 colon. As to the kind of experiment: NCI-60 one-dose screen, 48 h (100 = growth as untreated, 0 = no growth, -100 = all killed). Conditions: 10 µM unless noted.
`NC(=O)c1c(NC(=O)c2ccc(Cl)cc2)sc2c1CCC(=O)C2`: the growth was 63.5%.
Turning to `COc1ccc(/C(C)=C(\c2ccc(OCCN3CCCCCC3)cc2)c2ccc(OC(=O)c3ccccc3)cc2)cc1`, the growth is 12.1%.
The result for `Clc1ccc(-c2cn3ccsc3n2)c(Cl)c1Cl` reads 89.5%.
Consider `COc1ccc(Cl)cc1Nc1nc(C(F)(F)F)ccc1C(=O)N/N=C/c1ccccc1Cl`, for which the growth is 0.947% (active).
The result for `Cc1cc(C)cc(Nc2ccc([N+](=O)[O-])c(NCCN3CCOCC3)n2)c1` reads 11.5%.
The result for `C=CCn1c(SCC(=O)Nc2ccc(C(=O)/C=C/c3cc(OC)c(OC)c(OC)c3)cc2)nnc1-c1cc(-c2ccc(OC)cc2)nc2ccccc12` reads 83.4%; that for `C#CCOc1cccc(-c2ncc3cc(NC(=O)CCl)ccc3n2)c1`, -29.6% (active).
Under `Cn1cc(-c2nn3cc(-c4ccccc4)nc3s2)c2ccccc21` stands 44.7%; under `Cc1cc2nc3c4ccccc4n(CCN(C)C)c3nc2cc1C`, -3.11% (active); under `CCC(C)Nc1ccc(NC(C)CC)cc1` (stereo not given), 97.7%.
Consider `O=C(CCCCCCN1CC(=O)N2[C@@H](C3CCCCC3)c3[nH]c4ccccc4c3C[C@H]2C1=O)NO`, for which the growth is 115%.
Under `C(/C=C/c1ccccc1)=Nc1ccc(CCc2ccc(N=C/C=C/c3ccccc3)cc2)cc1` stands 15.9%; under `Cc1c2ccccc2nc2c1ccc1cccnc12`, 81.4%; under `Cc1ncc(C(=O)Nc2ccc(CN3CCN(C)CC3)c(C(F)(F)F)c2)cc1C#Cc1cnc(N)c2cnccc12`, 6.59% (active).
As for `CC(C)(C)C(=O)/C=C/c1ccc([N+](=O)[O-])cc1`, the growth is 42.1%.
For `N#Cc1c(-c2ccccc2)nc2c(c(-c3ccccc3)nn2-c2ccccc2)c1-c1ccc(N2CCOCC2)cc1`, the growth was 37.3%.
Under `Cc1ccc(C)n1/C=C/n1c(C)ccc1C` stands 106%; under `CN(C)Cc1ccc(C(=O)Nc2ccc3ncnc(Nc4ccc(Oc5cccc(F)c5)c(Cl)c4)c3c2)cc1`, -45.3% (active); under `O=c1[nH]cnc2c1C(c1ccc(Br)cc1)c1sc3c(F)cccc3c1O2` (stereo not given), 99.2%.
The result for `CS(=O)(=O)Nc1cncc(-c2ccc3ncnc(Nc4ccc(F)c(Cl)c4)c3c2)c1` reads 51.1%.
With `Cc1cc(N2CCN(C)CC2)nc(NCc2cc(Nc3ccnc4cc(Cl)ccc34)ccc2F)n1`, the growth was -17.6% (active).
The result for `COc1ccc(-c2ccc(=O)oc2C#Cc2cc(OC)c(OC)c(OC)c2)cc1O` reads 22.5%.
Under `COc1cc(/C=C2\C(=O)N(c3c(Cl)cccc3Cl)c3ccccc32)cc(OC)c1OCCCCCCn1c2ccccc2c(=O)c2ccccc21` stands 108%; under `CC/C=C1/C(=O)C=C[C@@H]1C/C=C\CCCC(=O)OC`, 21.2%.
With `COc1ccc2c(c1)c(-c1nonc1-c1cn(C)c3ccc(OC)cc13)cn2C`, the growth was 25.4%.
As for `C=C1C(=O)O[C@H]2[C@H]1CC/C(COC(=O)/C=C\C(=O)NCc1ccc(Cn3c(=O)sn(-c4ccccc4)c3=O)cc1)=C\CC[C@@]1(C)O[C@@H]21`, the growth is 42.4%.
Consider `Cc1nn(-c2ccccc2)c(/N=C/N(C)C)c1/C=C/C(=O)c1ccc(Cl)cc1`, for which the growth was 62.7%.
As to `C#CC#CC#CC#CC#CC#CC#CC#CCC1OCC(COC(=O)O[C@@H](C(=O)O[C@H]2C[C@@]3(O)[C@@H](OC(=O)c4ccccc4)[C@@H]4[C@]5(OC(C)=O)CO[C@@H]5C[C@H](O)[C@@]4(C)C(=O)[C@H](OC(C)=O)C(=C2C)C3(C)C)[C@@H](NC(=O)c2ccccc2)c2ccccc2)O1` (stereo not given in full), the growth was 66.8%.
Take `COc1ccc(/C=C/C(=O)c2cc3c(N)c(C(=O)Nc4ccc(OC)cc4)sc3nc2C)cc1`: the growth is 20.6%.
On to `N=C(N)c1ccc(-c2ccc(-c3ccc(Cl)cc3)o2)o1`, for which the growth was -78.1% (active).
The result for `COc1ccc(-c2nnc(SCC(=O)Nc3ccc(/C(C)=N\O)cc3)n2-c2ccccc2)cc1OC` reads 98.6%; that for `Cc1ccc(-c2nc(C#N)c(S(=O)(=O)NCCO)o2)cc1`, 41.8%; that for `N#CC(C#N)N=Nc1ccc(Cl)cc1Cl`, 85%.
Consider `C=CCOC(=O)C1=C(C)NC(=O)NC1c1c(Cl)n(C)c2ccccc12` (stereo not given), for which the growth is 99.8%.
Under `CCCCCCCCn1ccc2cc(NC(=O)Cn3cc(CN4CCCCCC4)nn3)ccc21` stands -65.9% (active); under `O=C(CN1C(=O)NC2NC(=O)NC21)N/N=C/c1ccc(Cl)cc1Cl` (stereo not given), 104%.
Under `COc1cc(C2=NN(C(C)=O)C(c3ccc(N(C)C)cc3)C2)cc(OC)c1OC` (stereo not given) stands 102%; under `COc1cccc(/C=C/C(=O)c2cc3c(N)c(C(=O)Nc4cccc(Cl)c4C)sc3nc2C)c1`, -57.4% (active).
As for `CCCn1c(=S)sc2c1nc(C)n1c(Nc3ccccc3)nnc21`, the growth was 74.8%.
Take `OC(c1ccccc1)(c1ccccc1)c1ccccc1-c1ccccc1`: the growth is 90.7%.

Source of the values: PubChem BioAssay (NCI).
